From PubChem BioAssay
Sampled rows, rich in hits. Any-hit rate of the full collection: about 11%.
HCV inh = qHTS Assay for Inhibitors of Hepatitis C Virus (HCV); AID 651820, 2012; actives 3.4% (n = 340,000); Huh7.5.1 HCVcc-Cre infection, luciferase reporter, 44 h; Potency, µM (top dose mostly 41.8 µM), without a hit: at the highest dose activity change, negative = inhibition, most hits filed as inhibitors
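1,000 cells/well; 4 h culture; + compound; + HCVcc-Cre (~0.5 moi); 44 h; luciferase substrate, RT 15 min; read 15 sec.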
Pf growth 48h = Primary qHTS for delayed death inhibitors of the malarial parasite plastid, 48 hour incubation. P. falciparum luciferase growth in erythrocytes, 48 h. Potency, µM (titrated, usually from 28.7 µM), inactives show top-dose activity change, negative = inhibition, most hits filed as inhibitors. actives 5.9% (n = 310,000)
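Read-out is firefly luciferase luminescence from an integrated reporter in P. falciparum, so falling signal marks reduced parasite growth. Infected erythrocytes were at 2% hematocrit and 0.1% parasitemia (final) in Albumax-supplemented RPMI 1640.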
Pf growth 96h = Primary qHTS for delayed death inhibitors of the malarial parasite plastid, 96 hour incubation; P. falciparum luciferase reporter growth, 96 h; Potency, µM (top dose mostly 28.7 µM), without a hit: top-dose activity change, negative = inhibition, usual class: inhibitors; actives 6.9% (n = 320,000); AID 504834, 2011
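P. falciparum expressing integrated firefly luciferase grown in erythrocytes (2% hematocrit, 0.05% parasitemia final) with compounds for 96 hours at 37 C, 5% CO2. Growth inhibition read as loss of luminescence after adding luciferase detection reagent.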
AMA1 RON2 block = qHTS for Inhibitors of AMA1-RON; Towards Development of Antimalarial Drug Lead: Primary Screen; Plasmodium falciparum AMA1 (3D7) - RON2 peptide interaction; Potency, µM (doses to about 58.2 µM), without a hit: at the highest dose activity change, negative = inhibition, most hits filed as inhibitors; actives 0.2% (n = 360,000); AlphaScreen AMA1-biotinylated RON2 peptide binding;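 note: 0% = vehicle wells and -100% = peptide control; nearly all actives have a fitted effect of over 45% in size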
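AMA1 (3D7) with his tag at 25 nM final met compounds first, then biotinylated RON2 peptide at 25 nM; detection used donor plus acceptor beads, 10 µg/mL apiece, read by AlphaScreen after 30 min at room temperature.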
An asterisk follows results filed as active; ? = inconclusive; · = not tested or not shown; [ ] = remark or other dose. Calls come from the whole dose curve; as a rule, active = well fitted curve in the direction sought with a large enough effect; inconclusive = small, poorly fitted or top-dose-only effect, or another doubt; inactive = no such curve, though single readings can be large; an effect the other way counts as inactive or inconclusive. Unless noted, % is set by controls: 0 for no effect and ±100 for the full control effect; potency is the fitted concentration of half-maximal effect.

SMILES	HCV inh	Pf growth 48h	Pf growth 96h	AMA1 RON2 block
O=C(CN1CCN(Cc2ccc(Cl)cc2)CC1)N/N=C/c1cccs1	?	?	11%	11%
CCCNc1nc2ccccc2n2c(C)nnc12	-16%	8%	9.3µM*	-6%
CCN(C(=O)c1cc2c(=O)[nH]c3ccc(C)cc3c2s1)c1ccc(F)cc1	?	?	?	9%
CC1(C)C(C(=O)N2CCN(c3ccc(Cl)cc3)CC2)C1(C)C	?	-11%	5%	-4%
CC1CN(S(=O)(=O)c2cccc(C(=O)Nc3ccccc3N3CCOCC3)c2)CC(C)O1 (centres undefined)	?	13µM*	?	0%
Cc1ccc2[nH]c(=O)c3cc(C(=O)N(C)c4ccc(C)c(C)c4)sc3c2c1	-26%	?	8.3µM*	-1%
COCCN1CCN(Cc2nc(Cc3ccc(OC)c(OC)c3)no2)CC1	9%	6%	-20%	3%
N#Cc1ccccc1NC(=O)COC(=O)CSc1nc2ccccc2o1	1%	26%	1µM*	-2%
COC(=O)c1ccc(OCC2c3cc(OC)c(OC)cc3CCN2C(C)=O)cc1 (centres undefined)	?	?	?	5%
COc1ccccc1NC(=O)c1cc(-c2ccc(OC)c(OC)c2)nc2ccccc12	2%	?	-21%	-13%
COc1ccc(C(CNC(=O)c2cccc(NS(=O)(=O)c3ccc(C)c(F)c3)c2)N(C)C)cc1 (centres undefined)	?	?	12µM*	94%
Cc1nnc(SCC2=C(C(=O)O)N3C(=O)C(NC(=O)C(C)n4nc(C(F)(F)F)cc4C)C3SC2)s1 (centres undefined)	7%	-6%	-1%	22%
COc1ccc2ccccc2c1CN1CCN(C(=O)c2ccco2)CC1	?	6.6µM*	11%	-27%
COCc1c(CCl)cnc(C)c1O	-7%	-26%	9.3µM*	-1%
CCCCC1(c2ccc(F)cc2)NC(=O)N(CC(=O)N2CCN(C(=O)c3ccco3)CC2)C1=O (centres undefined)	19%	-14%	6.6µM*	-2%
CN(C)CCn1c(=O)n(Cc2ccco2)c(=O)c2c3c(sc21)CCCCC3	?	?	7.4µM*	0%
O=C(COc1ccc(S(=O)(=O)N2CCOCC2)cc1)NC1CCCCC1	-15%	?	12µM*	-2%
CSc1ccc(CCNC(=O)CN2C(=O)CCSc3ccccc32)cc1	-2%	-15%	12%	4%
CC(C)(C)NC(=O)COC(=O)c1ccc(Cl)c(S(N)(=O)=O)c1	-7%	16%	20%	9%
CS(=O)(=O)n1nc(OC(=O)c2cccc3ccccc23)cc1N	8%	20%	5.2µM*	-19%
O=C(CCc1nc2ccccc2s1)Nc1cccnc1	-14%	6%	-4%	-5%
COc1ccc(CCn2c(C)cc(C(=O)CCl)c2C)cc1OC	?	?	?	-11%
Cc1ccc(S(=O)(=O)n2nc(OC(=O)c3c(-c4ccccc4Cl)noc3C)cc2N)cc1	9%	11%	2.1µM*	-13%
CSc1cccc(NC(=O)C2CCN(S(=O)(=O)c3ccc4c(c3)NC(=O)CO4)CC2)c1	?	-15%	?	-2%
CC(C)(C)[C@@H]1C=C(C(N)=O)O[C@H](OCCCCO)C1	9%	·	·	31%
SMILES	HCV inh	Pf growth 48h	Pf growth 96h	AMA1 RON2 block
O=C(Nc1ccccc1N1CCCC1)C1CCN(C(=O)c2ccc(F)cc2)CC1	1%	?	2%	5%
CCN(CC)S(=O)(=O)c1ccc(OC)c(NC(=S)Nc2ccc(C)c(C)c2)c1	?	-6%	?	9%
COc1ccc(-c2cc(C(=O)Nc3ccc(S(=O)(=O)Nc4ncccn4)cc3)c3ccccc3n2)cc1	0%	?	?	-5%
Cc1nc(C(F)(F)F)ccc1C(=O)N1CCC1(C)C(=O)NS(=O)(=O)c1ccc2ccccc2c1 (centres undefined)	·	·	·	10%
CCOc1ccc(CCNC(=O)c2ccc(CS(=O)Cc3ccc(Cl)cc3)o2)cc1OCC (centres undefined)	2.5µM*	-9%	?	-11%
CC1Oc2cc3oc4c(O)c(O)ccc4c(=O)c3c(O)c2C1(C)C (centres undefined)	-18%	·	·	93%
COc1ccc(/C=C/C(=O)N[C@H](C(=O)O)C(C)C)cc1	33%	15%	15%	-14%
Cc1c(/C(O)=C2\C(=O)C(=O)N(CCN(C)C)C2c2cccs2)cnn1-c1ccccc1 (centres undefined)	9%	8%	13µM*	5%
Nc1c2c(nc3cccc(Cl)c13)N(c1ccccc1)CC2	-3%	17%	7.4µM*	6%
CCN(CC(=O)Nc1cccc(S(=O)(=O)N2CCCC2)c1)CC(=O)Nc1ccccc1OC	?	?	9.3µM*	35%
Cc1c(NC(=O)C(C)N2C(=O)C3CCCCC3C2=O)c(=O)n(-c2ccccc2)n1C (centres undefined)	20%	2%	0%	1%
COc1ccccc1NC(=O)CSc1ncn[nH]1	10%	-4%	0%	1%
CCCCN1C(=O)NC(c2ccc(OC)cc2)C(C(=O)OCc2ccccc2)=C1C (centres undefined)	?	?	5.2µM*	9%
COc1ccc(Cc2noc(CN3CCN(Cc4cccc(Cl)c4)CC3)n2)cc1OC	?	?	8.3µM*	4%
COc1ccccc1NS(=O)(=O)c1cc(NC(=O)CCc2nc3ccccc3c(=O)[nH]2)ccc1C	?	?	10µM*	-15%
CCC(c1nc2ccccc2[nH]1)N(CCCn1ccnc1)C(=O)c1ccc(C(F)(F)F)cc1 (centres undefined)	·	·	·	12%
COc1ccc(NC(=O)C2CCCN2c2ccc(OC)c(OC)c2)cc1OC (centres undefined)	2%	10µM*	1%	0%
CC1CCN(C(=O)c2ccc3c(c2)C(=O)c2ccccc2-3)CC1	·	·	·	-4%
O=C(CN1CCN(c2ccccn2)CC1)N1c2ccccc2CCc2ccccc21	-22%	15µM*	?	?
CCC(C)(C)NC(=O)C(c1cccc(OC)c1)N(C(=O)CNC(=O)c1cccs1)c1cccnc1 (centres undefined)	1%	?	-16%	9%
CC(=O)Nc1ccc(-c2csc(NCc3ccccc3)n2)cc1	?	6%	-19%	0%
CC(C)OCCCNC(=O)c1cn(C)c2ccc(S(=O)(=O)N3CCCC3)cc2c1=O	14%	?	?	15%
O=C(COc1ccc2ccccc2c1)NNC(=O)c1cnccn1	-10%	15µM*	9.3µM*	49%
CCO[C@@H]1OC(C(=O)N2CCN(Cc3ccc4c(c3)OCO4)CC2)=C[C@H](c2ccc(Br)cc2)[C@H]1CCCO	?	1.3µM*	4.1µM*	-19%
CN(Cc1cnn(C)c1)Cc1nc(-c2ccc(Cl)cc2)no1	-14%	48%	9.3µM*	-10%
O=C1C(N2CCOCC2)=C(n2nnc3ccccc32)C(=O)c2ccccc21	7.1µM*	·	2.3µM*	?
